Source: PubChem (National Center for Advancing Translational Sciences (NCATS))
IL-1B inflam inh – inflammasome signaling inhibition, IL-1 beta readout. THP-1 LPS/ATP IL-1B secretion, AlphaLISA, 16 h; active compounds read low. activity change, % at 57.5 µM. hit rate 4.7% among 360,000; in the data active = activity change below about -50%; inconclusive = mostly about -30% to -49%
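Secreted IL-1B measured by AlphaLISA bead assay after 16 h compound exposure of THP-1 cells; compounds (final up to 57.5 uM) added 1 h before LPS (250 ng/mL) and ATP (1.25 mM) stimulation; lower signal means less secretion.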
HT1080-NT tox – kills 2HG-producing HT-1080-NT fibrosarcoma cells. HT-1080-NT fibrosarcoma viability, CellTiter-Glo ATP luminescence, 48 h. Potency, µM (highest dose often 46.1 µM), without a hit: top-dose activity, negative = less viability, most hits filed as cytotoxic. hit rate 1.6% among 360,000. AID 686970;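 also: NT is the 2HG producing partner of a matched IDH1 knockdown line; potency is read from the fitted curve at half-maximal effect; 0% = DMSO-treated cells and -100% = media-only wells without cells; nearly all actives have a fitted effect of over 55% in size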
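Fibrosarcoma NT cells, 750 per well in 5% FBS RPMI, were exposed to compound for 48 hours. Viability: CellTiter-Glo luminescence.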
KB-3-1 tox – kills parental KB-3-1 adenocarcinoma cells | KB-3-1 viability, CellTiter-Glo ATP luminescence, 72 h | Potency, µM (highest dose often 46.1 µM), most hits filed as cytotoxic | AID 1347075 | hit rate 1.4% among 400,000; also: potency is read from the fitted curve at half-maximal effect; nearly all actives have a fitted effect of over 60% in size
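Here the drug-naive KB-3-1 line serves as comparator for MDR sub-line selectivity; cells received compound titrations, 72 h at 37 °C, then CellTiter-Glo readout.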
KB-V1 cytotox – KB-V1 MDR subline cytotoxicity. KB-V1 MDR cells viability, CellTiter-Glo, 72 h. Potency, µM (series often up to 46.1 µM), usual class: cytotoxic. hit rate 3.4% among 400,000; also: potency is read from the fitted curve at half-maximal effect; nearly all actives have a fitted effect of over 60% in size
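qHTS viability screen in drug-selected KB-V1 MDR cells: 72 h compound treatment at 37 degrees C, ATP luminescence end point.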
HT1080 IDH1KD tx – HT-1080 IDH1 knockdown cell toxicity (counter line) | HT-1080 IDH1 knockdown viability, ATP luminescence, 48 h | Potency, µM (top dose mostly 46.1 µM), for inactives: at the top dose activity, negative = toxicity, usual class: cytotoxic | hit rate 2% among 360,000 | AID 686971;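 also: potency is read from the fitted curve at half-maximal effect; 0% = DMSO wells and -100% = cell-free medium wells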
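Luminescent ATP read-out (CellTiter-Glo, 10 min at room temperature) after 48 h compound exposure at 37 °C gave viability of IDH1-knockdown HT-1080 cells. Activity was normalised to DMSO and cell-free wells, then fitted as concentration-response curves.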
Starred values were filed as active, the others as inactive; i = inactive; u = inconclusive; x = not tested or not shown; [ ] = dose if it differs, or a comment. Rows were chosen to be rich in hits. Some 8.8% of all compounds tested hit in one or more screens of this group. Unless noted, calls follow the shape of the dose curve; as a rule, active = well fitted curve in the direction sought with a large enough effect; inconclusive = small, poorly fitted or top-dose-only effect, or another doubt; inactive = no such curve, though single readings can be large; an effect the other way counts as inactive or inconclusive. Unless noted, % is scaled to controls: 0 for no effect and ±100 for the full control effect.

SMILES	IL-1B inflam inh	HT1080-NT tox	KB-3-1 tox	KB-V1 cytotox	HT1080 IDH1KD tx
O=C1/C(=C\c2cccc(O)c2)SC(=S)N1Cc1ccccc1	-18.4	4.0%	i	i	4.8%
OC(c1ccccc1)(c1nc(-c2ccc3c(c2)OCO3)cs1)C(F)(F)F (stereo not given)	-5.3	u	i	i	u
CCOC(=O)c1ccc(CNc2ncnc3nc[nH]c23)cc1	x	x	i	i	x
CCn1cc(/C=C(\NC(=O)c2ccc(OC)c(OC)c2)C(=O)N2CCN(C)CC2)c2ccccc21	-11.9	-0.1%	i	i	2.6%
C=CCn1cnc2c(oc3ccccc32)c1=O	8.2	9.7%	i	i	11.5%
O=C(C1CCC1)N1CCc2cc(S(=O)(=O)Nc3ccc4c(c3)OCO4)ccc21	u	-16.3%	u	u	15.8µM*
Cc1ccc(NC(=O)CCl)cc1S(=O)(=O)N1CCCCCC1	-87.1*	16.4µM*	u	u	8.2µM*
O=C(Nc1ccc(Cl)cc1)C1CCN(C(=O)c2ccco2)CC1	-7.1	-10.6%	i	i	-8.0%
OCCCNc1nc(-c2ccccc2)c2cc(Br)ccc2n1	-75.8*	-11.6%	u	u	-28.5%
CN(C)CCCN(C(=O)c1ccco1)c1nc2ccc(Br)cc2s1	-70.1*	23.1µM*	i	i	20.6µM*
COc1cccc(NC(=O)COC(=O)/C=C/c2c(C)nn(-c3ccccc3)c2C)c1	3.7	-16.6%	i	i	3.7%
COc1cc(CNCc2ccccn2)ccc1OCc1ccc(Cl)cc1	-57.2*	u	i	i	u
COC(=O)[C@]12CCCCC=C1N(Cc1ccc(Cl)cc1Cl)C(=O)[C@H](CC(=O)N1CCSCC1)C2	0.0	-14.2%	i	i	-24.1%
Cc1cc(=O)[nH]c(SCC(=O)NC2CCCCCC2)n1	6.9	2.2%	i	i	11.4%
CC(=O)NC12CC3CC(C1)CC(C(=O)Nc1ccc(C)c(S(=O)(=O)N4CCCCCC4)c1)(C3)C2	6.6	-2.4%	u	20.6µM*	-3.0%
CCN(C(=O)COC(=O)c1ccccc1Nc1ccccc1)c1c(N)n(Cc2ccccc2)c(=O)[nH]c1=O	-50.1*	-28.7%	i	i	-22.7%
CN(Cc1ccccc1)C1(CNC(=O)CCC(F)(F)F)Cc2ccccc2C1	17.2	-9.7%	i	u	-17.6%
COc1ccc(NC(=O)CN(C)C(=O)c2ccccc2OCC(=O)Nc2cccc(C(F)(F)F)c2)cc1	-2.8	-4.8%	i	i	0.0%
C/C(=N\NC(=O)c1ccc(Br)cc1)C1C(=O)c2ccccc2C1=O	4.6	2.24µM*	u	u	1µM*
CC(O)CNCCNCc1c(OCc2ccccc2)ccc2ccccc12 (stereo not given)	-86.8*	17.8µM*	i	i	11.2µM*
COc1cc(NC(=O)CSc2nc(C)c(C(=O)Nc3ccccc3)c(-c3ccc(OC)c(OC)c3)c2C#N)c(OC)cc1Cl	x	x	i	i	x
COC(=O)c1ccc(N2CCN(C(=O)c3ccccc3)CC2)c(NC(C)=O)c1	-107.0*	3.7%	i	i	13.7%
c1ccc2nc3c(nc2c1)c1ccccc1n3CCN1CCOCC1	-63.2*	-21.0%	i	u	12.6µM*
COc1ccc2nc(/N=C/c3c(C)[nH]n(-c4ccc(C)cc4)c3=O)sc2c1	16.0	u	u	8.2µM*	u
CC1Cc2ccccc2C[N+]1(C)CC(=O)c1cccc([N+](=O)[O-])c1 (stereo not given)	x	x	i	i	x
SMILES	IL-1B inflam inh	HT1080-NT tox	KB-3-1 tox	KB-V1 cytotox	HT1080 IDH1KD tx
COc1ccc(-c2ccc(OC)c(OC)c2OC)c(OC)c1OC	22.2	-0.5%	i	23.1µM*	6.0%
Cc1ccc2sc(N(CCN(C)C)C(=O)c3ccc(S(=O)(=O)N4CC(C)OC(C)C4)cc3)nc2c1C (stereo not given)	-64.5*	-7.4%	i	i	-28.8%
Cc1[nH]c2ccccc2c1C(=O)COC(=O)c1c(-c2c(F)cccc2Cl)noc1C	u	2.7%	u	16.4µM*	-9.4%
CCCCCc1ccc(OCCCC[n+]2cccc(C)c2)c(CCCCC)c1	-95.8*	4.11µM*	9.2µM*	i	4.11µM*
CCn1c2ccccc2c2cc(NC(=O)COc3cc(C)ccc3C)ccc21	x	x	i	i	x
C=CCOc1ccc2nc(NC(=O)OC)[nH]c2c1	40.9	u	0.651µM*	1.16µM*	1.84µM*
COc1ccc2oc3cc(NCCN(C)C)ccc3c(=O)c2c1	x	u	i	i	u
